The list is not random: actives were taken first. Their share in the collection is about 27%.
CYP2C19 inh: blocks human cytochrome P450 2C19 | CYP2C19 Supersomes, luciferin-H EGE luminescence, 30 min | inhibition, % at 5 µM | actives 21% (n = 96,000);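 active = CYP2C19 inhibition above a set limit at 5 µM in the primary screen, cut at about 50% in these data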
CYP2C9 act: increases human cytochrome P450 2C9 activity; AID 1024; actives 1.4% (n = 96,000); activation factor at 5 µM; recombinant CYP2C9, luciferin-H conversion, luminescence; active compounds read high; factor 1 = untreated enzyme, 0 = blocked;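 active = activation factor of 2 or more for CYP2C9 at a 5 µM dose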
Target sequence (P11712 whole entry, looked up): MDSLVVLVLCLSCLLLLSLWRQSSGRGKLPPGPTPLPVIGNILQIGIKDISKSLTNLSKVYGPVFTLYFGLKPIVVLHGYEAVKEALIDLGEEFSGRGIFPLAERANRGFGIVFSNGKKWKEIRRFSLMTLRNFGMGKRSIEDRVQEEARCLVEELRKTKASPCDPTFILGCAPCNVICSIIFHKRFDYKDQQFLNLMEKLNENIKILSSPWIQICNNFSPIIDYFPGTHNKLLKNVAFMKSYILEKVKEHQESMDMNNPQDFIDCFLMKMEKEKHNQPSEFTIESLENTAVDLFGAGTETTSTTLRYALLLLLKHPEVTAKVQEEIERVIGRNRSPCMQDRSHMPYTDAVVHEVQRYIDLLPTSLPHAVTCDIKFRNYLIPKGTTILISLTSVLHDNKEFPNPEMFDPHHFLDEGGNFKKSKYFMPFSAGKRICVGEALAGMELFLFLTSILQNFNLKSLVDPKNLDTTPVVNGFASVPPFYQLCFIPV
Cav3 T inh: inhibitors of human Cav3.2 T-type calcium channel; O95180; Cav3.2-expressing cells, Fluo-4 calcium fluorescence FDSS; active compounds read low; B-score at 10 µM; actives 4% (n = 100,000);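 active = single-dose well whose peak fluorescence ratio is a statistical outlier from its plate by either plate-standardised score or position-corrected B-score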
CYP2C19 activ: increases human CYP2C19 enzyme activity; recombinant CYP2C19, luciferin-H EGE luminescence; active compounds read high; 0 = fully inhibited enzyme, 1 = untreated enzyme; activation factor at 5 µM; 96,000 tested, under 10 active; AID 1025;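 active = activation factor of at least 2 at 5 µM in the primary screen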
CYP2C9 inhib: blocks human cytochrome P450 2C9 | P11712 | CYP2C9 Supersomes, luciferin-H conversion, luminescence | inhibition, % at 5 µM | actives 20% (n = 96,000);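 active = blocking of liver enzyme CYP2C9 beyond about 50% at 5 µM, limit read from the data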
A number is an active result; . = inactive; / = no result given.

SMILES	CYP2C19 inh	CYP2C9 act	Cav3 T inh	CYP2C19 activ	CYP2C9 inhib
CC(C)C(=O)N1CCN(c2ccc(NC(=O)c3ccc(Br)o3)cc2)CC1	.	.	.	.	.
Cc1cccc(C(=O)N/N=C/c2ccc(OCC(=O)N3CCCCC3)cc2)c1	.	.	.	.	.
Cn1nc(-c2ccc(OCC(=O)NCC3CCCO3)cc2)c2ccccc2c1=O (stereo unspecified)	.	.	.	.	54
CC(C)(C)c1ccc(OCC(=O)NC2CCS(=O)(=O)C2)cc1 (stereo unspecified)	.	.	.	.	.
CN1C(=O)C(O)(c2sc(N)nc2-c2ccccc2)c2ccccc21 (stereo unspecified)	.	.	.	.	.
Cc1oc2ccc(O)c(CN3CCOCC3)c2c1C(=O)c1ccc(Cl)cc1	59	.	-4.4	.	52
O=C(NCCOc1ccc(Cl)cc1)C1CC(=O)N(c2ccc(F)cc2)C1 (stereo unspecified)	.	.	.	.	.
OC(Cn1ccnc1)c1ccc(Cl)cc1Cl (stereo unspecified)	98.9	.	.	.	94.8
C=CCn1c(=O)c2ccccc2n2c(SCC(=O)NCCc3ccccc3)nnc12	51.4	.	.	.	.
O=C(COC(=O)c1ccccc1OCc1ccc(Cl)cc1)NC1CC1	75	.	.	.	62
CN(C)CCCNS(=O)(=O)c1ccc(Oc2ncc(C(F)(F)F)cc2Cl)cc1	.	.	.	.	.
O=C(NCCC1=CCCCC1)C1CCN(S(=O)(=O)c2cnc[nH]2)CC1	78.2	.	.	.	96.0
CCOc1ccc2cc(C#N)c(SCC(=O)NC(C)CC)nc2c1 (stereo unspecified)	.	.	.	.	54
CCN(CC(=O)NCc1ccc(F)cc1)CC(O)COCc1cccc(OC)c1 (stereo unspecified)	67	.	.	.	67
COC(=O)c1ccc2c(=O)n(CCCCCC(=O)N3CCN(c4ccccc4)CC3)c(=O)[nH]c2c1	53	.	.	.	56
Cc1cccc(-n2ccnc2SCC(=O)Nc2nccs2)c1	60	.	.	.	.
CCC(C)NC(=O)CS(=O)Cc1nc(-c2cccc(OC)c2)oc1C (stereo unspecified)	.	.	.	.	.
Cc1ccccc1C(=O)NC(=S)Nc1ccc(S(=O)(=O)N(C)c2ccccc2)cc1	86.8	.	.	.	81.9
O=C(N/N=C/c1ccc(Cl)cc1)Nc1ccccc1	.	.	-6.52	.	.
Cc1nn2c(-n3ccnc3C)c3c(nc2c1-c1ccccc1)CCC3	90	.	.	.	62
COc1ccc(CCNC(=O)c2c(O)c3cccc4c3n(c2=O)CC4)cc1OC	55	.	.	.	72
N#Cc1c(N)c(C(=O)c2ccccc2)n2c1CCCC2	66	.	.	.	.
CN1CCc2c(C#N)c(N3CCCCC3)nc(NCc3ccccc3)c2C1	.	.	.	.	74
CCCCN(Cc1ccccc1)S(=O)(=O)c1cc(Br)cc2c1N(C(C)=O)C(C)C2 (stereo unspecified)	.	.	-3.3	.	95
CCCn1c(=O)c2ccccc2n2c(SCCOc3ccc(OC)cc3)nnc12	.	.	.	.	.
SMILES	CYP2C19 inh	CYP2C9 act	Cav3 T inh	CYP2C19 activ	CYP2C9 inhib
CCSc1nnc(N)s1	.	.	.	.	.
O=C1c2ccccc2C(Nc2ccc(Cl)cc2)N1CCN1CCOCC1 (stereo unspecified)	75	.	.	.	.
CC(C)C1N=C2c3ccccc3N=C(SCc3cc(=O)n4cc(Cl)ccc4n3)N2C1=O (stereo unspecified)	.	.	.	.	55
CCSC1=C(C#N)C(c2ccc(C)s2)CC(=O)N1 (stereo unspecified)	69	.	.	.	52
CCOC(=O)c1oc2ccc(S(=O)(=O)N3CCOCC3)cc2c1C	.	.	.	.	.
CCSc1cnc(-c2ccccc2)n1CC	.	.	.	.	.
Cc1ccc(-n2c(SCC(N)=O)nnc2-c2ccc(S(=O)(=O)N3CCCCC3)cc2)c(C)c1	.	.	.	.	82
O=C(NC1CC2CCC(C1)N2C(=O)NCc1ccccc1)NC12CC3CC(CC(C3)C1)C2 (stereo unspecified)	.	.	/	.	.
Cc1ccc(CSCc2nnc(SCC(=O)N3CCN(c4ccccc4)CC3)n2C)cc1	59.7	.	.	.	78.4
COC(=O)c1c(NC(=O)CN2CCN(c3ccccc3)CC2)c2c(C)cccc2n1C	.	.	.	.	.
CCCNS(=O)(=O)c1ccc(C(=O)NCC2CCCO2)cc1 (stereo unspecified)	.	.	.	.	.
Cc1ccc(NC(=O)c2ccc(OC(=O)c3ccco3)cc2)cc1	.	.	.	.	.
COc1ccc(S(=O)(=O)N(C)c2ccc(C(=O)NCCC(C)C)cc2)cc1	86	.	.	.	92
CC(=O)c1cccc(NC(=O)c2ccc(N(Cc3ccccc3)S(C)(=O)=O)cc2)c1	.	.	.	.	.
CC1(C(=O)NC2CCCCCC2)CCC(=O)N1Cc1ccc2c(c1)OCO2 (stereo unspecified)	.	.	.	.	.
O=S(=O)(c1ccc(F)cc1)c1nc(-c2ccccc2F)oc1N1CCCCC1	.	.	.	.	.
N=c1sccn1CC(=O)Nc1ccccc1-c1ccccc1	.	.	.	.	.
CCOc1ccc2nc(NC(=O)C3CCCN(S(=O)(=O)c4cccs4)C3)sc2c1 (stereo unspecified)	50.5	.	.	.	60.5
O=C(O)C1CC=CCC1C(=O)Nc1ccc(S(=O)(=O)N2CCCc3ccccc32)cc1 (stereo unspecified)	.	.	.	.	63
Cc1cc2oc(=O)cc(CSc3nc(N)cc(N)n3)c2cc1C	.	.	.	.	.
COc1ccc(Cl)cc1C(=O)Nn1c(C)nc2ccccc2c1=O	57.0	.	.	.	52.3
CCCS(=O)(=O)N1CCC(C(=O)NCCc2ccc(C)cc2)CC1	.	.	.	.	.
CCn1nc(C)c(/C=N/NC(=O)c2ccc3c(c2)c(C)c(C)n3Cc2ccccc2)c1C	86	.	-6.2	.	89
CS(=O)(=O)N1CCC(C(=O)Nc2ccc(Cl)c(C(F)(F)F)c2)CC1	.	.	.	.	.
NC(=O)C1CCN(C(=O)c2cc3ccccn3n2)CC1	.	.	.	.	.
SMILES	CYP2C19 inh	CYP2C9 act	Cav3 T inh	CYP2C19 activ	CYP2C9 inhib
COc1ccc(OC)c(NC(=O)CSc2nnnn2-c2ccccc2F)c1	.	.	.	.	.
CC(C)CN(CC(C)C)S(=O)(=O)N1CCC(C(=O)NC2CCCCCCC2)CC1	.	.	.	.	.
O=C(NCCc1nc(-c2ccccc2)no1)c1ccccc1	/	/	.	/	/
Cn1cnc(S(=O)(=O)NCc2cccs2)c1	/	/	.	/	/
COc1ccc(-c2ncccc2O)cc1	.	.	.	.	.
Cc1noc(C)c1C(=O)OCC(=O)NCCC1=CCCCC1	70.1	.	.	.	.
O=C(CCSCCC(=O)NCCN1CCOCC1)NCCN1CCOCC1	.	.	.	.	84.0
Cc1ccc2cc(C(c3nnnn3C(C)(C)C)N3CCCC3)c(=O)[nH]c2c1C (stereo unspecified)	.	.	/	.	.
COc1ccc2[nH]c(=O)c(CN(C)C(=O)c3ccncc3)cc2c1	92	.	.	.	60
CC(=O)Nc1nonc1-c1nc2ccccc2n1CCC#N	.	.	.	.	.
COc1ccc(-c2noc(COc3ccc4c(c3)OCO4)n2)cc1OC	.	.	.	.	.
